Measurements as given in paper PMC4336329 (PLoS ONE, 2015).
Screen size: about 310,000 compounds; about 14,000 (4.5%) showed an effect of 50% or more. Effects have a minus sign here. The sample holds strong results, similar compounds and a random draw of the others, so the mix is not that of the screen.

What follows are molecules tested against human ether-à-go-go-related gene (hERG) potassium channel (human, UniProt Q12809) (assay: primary screen, population patch clamp on CHO cells stably expressing hERG; higher = less effect of the substance).
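Further: peak tail current of the secondary pulse compared with the same well before compound.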

Chain of human ether-à-go-go-related gene (hERG) potassium channel (Q12809 whole entry, looked up): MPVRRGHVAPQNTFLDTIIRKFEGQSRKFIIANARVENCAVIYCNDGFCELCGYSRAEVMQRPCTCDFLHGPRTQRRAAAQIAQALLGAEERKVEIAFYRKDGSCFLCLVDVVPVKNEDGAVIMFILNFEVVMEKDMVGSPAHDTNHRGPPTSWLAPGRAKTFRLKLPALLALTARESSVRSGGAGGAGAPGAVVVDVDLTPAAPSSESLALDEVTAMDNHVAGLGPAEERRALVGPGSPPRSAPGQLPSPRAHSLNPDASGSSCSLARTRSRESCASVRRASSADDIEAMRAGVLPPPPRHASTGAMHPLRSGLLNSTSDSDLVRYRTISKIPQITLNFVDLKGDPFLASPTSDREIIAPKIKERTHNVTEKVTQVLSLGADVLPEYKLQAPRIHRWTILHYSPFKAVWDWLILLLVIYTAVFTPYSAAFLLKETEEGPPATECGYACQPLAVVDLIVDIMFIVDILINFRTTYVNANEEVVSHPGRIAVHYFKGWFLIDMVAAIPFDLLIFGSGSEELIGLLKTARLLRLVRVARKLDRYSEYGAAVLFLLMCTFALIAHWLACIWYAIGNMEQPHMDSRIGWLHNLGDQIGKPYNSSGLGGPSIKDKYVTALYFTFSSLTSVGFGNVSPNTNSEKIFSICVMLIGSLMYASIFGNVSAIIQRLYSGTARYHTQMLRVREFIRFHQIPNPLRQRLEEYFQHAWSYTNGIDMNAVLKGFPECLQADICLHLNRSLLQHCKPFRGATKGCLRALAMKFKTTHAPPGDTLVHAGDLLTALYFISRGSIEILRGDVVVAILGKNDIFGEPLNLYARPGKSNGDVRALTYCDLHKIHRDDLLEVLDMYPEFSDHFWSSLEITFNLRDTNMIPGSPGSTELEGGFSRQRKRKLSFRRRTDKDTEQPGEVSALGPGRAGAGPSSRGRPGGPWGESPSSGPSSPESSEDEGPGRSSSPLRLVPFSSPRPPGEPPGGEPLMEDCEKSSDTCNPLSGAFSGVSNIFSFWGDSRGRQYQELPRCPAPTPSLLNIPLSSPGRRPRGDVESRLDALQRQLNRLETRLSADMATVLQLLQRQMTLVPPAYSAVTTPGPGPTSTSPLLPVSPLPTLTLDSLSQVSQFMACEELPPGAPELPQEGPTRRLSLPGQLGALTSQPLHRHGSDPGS

| Structure (SMILES) | hERG current change (%, negative = inhibition) at 10uM |
| --- | --- |
| Cc1ccc(OCc2nc(C#N)c(NCCCn3ccnc3)o2)cc1 | -56% |
| C/C(=N\NC(=O)c1ccc(F)cc1)c1ccc(N2CCOCC2)cc1 | -16.7% |
| Cc1ccccc1OCC(=O)N1CCCCCCC1 | 1.22% |
| O=C(CNC(=O)c1ccco1)Nc1ccc(OC(F)F)cc1 | 19.6% |
| CCN(CC)CCCN1C(=O)CSC1c1ccc([N+](=O)[O-])cc1.Cl (stereo not shown) | -72.8% |
| Cc1ccccc1NC(=O)CSc1nnc(-c2ccoc2C)n1CCc1ccccc1 | -59.6% |
| O=C(CCCc1nc2ccccc2s1)NCc1ccccc1F | -20.2% |
| CCC1(C)Cc2c(sc3nc(SC)nc(NCCN(C)C)c23)CO1 (stereo not shown) | -42.9% |
| O=C(c1ccccc1)c1c[nH]c(C(=O)NCCCn2ccnc2)c1 | 5.27% |
| COc1ccc(-c2cc(C(F)(F)F)nc(SCCC(=O)NCc3ccccc3)n2)cc1 | -14.5% |
| Cc1csc(NC(=O)CSc2nnc(-c3ccoc3C)o2)n1 | 4.99% |
| CCOC(=O)c1cnn(-c2ccccc2)c1-n1cccc1 | -8.27% |
| CN1CCN(C(c2ccc(F)cc2)c2nnnn2Cc2cccs2)CC1.Cl (stereo not shown) | -21% |
| CN1CCC(=O)N([C@H](COc2ccccc2)Cc2ccccc2)CC1 | -28.5% |
| CN(C)CCCOc1ccc(Cl)cc1Br.O=C(O)C(=O)O | -69.3% |
| Cc1c(CCOC(=O)c2cccc([N+](=O)[O-])c2)sc[n+]1CC(=O)c1ccccc1.[Br-] | -51.1% |
| O=C(N=C1SC2CS(=O)(=O)CC2N1c1ccc(F)cc1F)C1CC1 (stereo not shown) | 2.47% |
| OC(c1ccccc1)(c1ccc(Cl)cc1)C1CN2CCC1CC2 (stereo not shown) | -56% |
| O=[N+]([O-])c1ccc(N2CCN(c3ccccc3O)CC2)cc1 | -0.173% |
| COc1ccccc1N(CC(=O)NC(C)(C)C)C(=O)CCC(=O)Nc1nccs1 | -36.5% |

| Structure (SMILES) | hERG current change (%, negative = inhibition) at 10uM |
| --- | --- |
| Cc1ccc(NCN2C(=O)C3CC=CCC3C2=O)cc1 (stereo not shown) | 2.67% |
| CCCc1cc(=O)oc2c3c(cc(OCC(=O)NCCCn4ccnc4)c12)OC(C)(C)CC3 | -73.9% |
| Cc1cc(NC(=O)COC(=O)CSc2nc3cc(Cl)ccc3n2Cc2ccccc2)no1 | -19.9% |
| CCOc1ccccc1Nc1nnc(SC(C)C(=O)Nc2nc(-c3ccccc3)cs2)s1 (stereo not shown) | 1.46% |
| Cc1cc(C(F)(F)F)nc(SCC(=O)NC2CCCCC2)n1 | -10% |
| Cc1ccc(NC(=O)C2Cc3ccccc3C(=O)O2)cc1 (stereo not shown) | 13% |
| O=C(NP(=O)(N1CCOCC1)N1CCOCC1)C1=C(N2CCOCC2)/C(=C\c2ccccc2)CC1 | 18.1% |
| CC(=O)Nc1ccc(S(=O)(=O)Oc2ccc(C(=S)N3CCCCC3)cc2)cc1 | -16.6% |
| CSc1cccc(NC(=S)N(CCCN2CCCC(C)C2)Cc2cccs2)c1 (stereo not shown) | -75.6% |
| Cc1ccc(S(=O)(=O)N(C)c2ccc(C(=O)NCC3CCCO3)cc2)cc1 (stereo not shown) | -16.7% |
| Cc1cc(C)n2c(Br)c(CSc3nc4ccccc4s3)nc2n1 | -76.7% |
| COc1ccc2c(c1)C=C([C@@H]1C[C@H]3CN(c4ccccc4)C(=O)[C@]34CCCN14)CO2 | -49.2% |
| CCCn1c2c(c(O)c(C(=O)NCc3ccccc3)c1=O)CCCC2 | 17% |
| COc1ccc(NC(=O)CC2SC(=O)NC2=O)cc1 (stereo not shown) | 26.8% |
| CCCc1ccc(C(=O)O/N=C(\N)c2ccccn2)cc1 | -0.642% |
| COc1ccc(-c2cc3ccccc3n2CC(O)CN2CCCCC2)cc1.O=C(O)C(=O)O (stereo not shown) | -79.6% |
| CCOCCCNC(=S)NC1CC2CCC(C1)N2Cc1ccccc1 (stereo not shown) | -23% |
| N=c1c(S(=O)(=O)c2ccc(Cl)cc2)cc2c(=O)n3ccccc3nc2n1C1CCCC1 | 14% |
| Cc1ccccc1Nc1ncnc2c1cnn2Cc1ccccc1 | -10.8% |
| O=c1cc(CO)oc(C(Nc2ccccn2)c2ccc(F)cc2)c1O (stereo not shown) | 9.87% |

| Structure (SMILES) | hERG current change (%, negative = inhibition) at 10uM |
| --- | --- |
| COc1ccc2c(Cl)c(C(=O)N/N=C3\CCCC(=O)C3)sc2c1 | -9.05% |
| Cc1cc(O)c(C=O)c2c1C(=O)Oc1c(CO)c(O)c3c(c1O2)C(O)OC3=O (stereo not shown) | 0.355% |
| CC(C)SCC(=O)Nc1ncc2c(n1)-c1ccccc1CC2 | 7.72% |
| Cc1ccc2[nH]c(=O)c(CN(Cc3ccccc3)C(=S)NCCCN(C)C)cc2c1 | -24.9% |
| C=CCN(c1ccccc1)S(=O)(=O)c1cccc(C(=O)Nc2ncccc2O)c1 | 8.35% |
| COc1ccccc1OCCOCCOc1c(C)cc(C)cc1Br | 8.26% |
| CCN(CC)c1ccc(NC(=O)CN2CCN(CC(=O)Nc3ccccc3F)CC2)cc1 | -64.9% |
| CCOC(=O)C1CCCN(Cc2c(Cl)cccc2Cl)C1 (stereo not shown) | -6.47% |
| O=C(CN1CCOc2ccccc21)NCc1ccco1 | 2.93% |
| COCCCNC(=O)CCc1c(C)nc2c(-c3ccc(F)cc3)c(C)nn2c1C | -38.5% |
| O=C(Nc1ccc(Cl)cc1)[C@@H]1[C@@H]2C(=O)N(c3cccc(F)c3)C(=O)[C@@H]2[C@H]2C=CC=NN21 | -9.36% |
| C=CCOCCN(C)C1=NS(=O)(=O)c2cc([N+](=O)[O-])ccc21 | -19.8% |
| COc1ccc(NC(=O)c2cccc(N3C(=O)C4C5C=CC(C5)C4C3=O)c2)cc1Cl (stereo not shown) | 2.2% |
| CCC1=[N+](CC(=O)c2ccc(Br)cc2)CCn2c(C)ccc21.[Br-] | -6.76% |
| Cc1ccc(S(=O)(=O)c2nc(S(C)(=O)=O)sc2N2CCC(C(N)=O)CC2)cc1 | 7.6% |
| N=c1c(C(=O)NCCc2ccccc2)cc2c(=O)n3ccccc3nc2n1CC1CCCO1 (stereo not shown) | -90.7% |
| CC1CC(C)CN(S(=O)(=O)c2ccc3c(c2)CC(C)N3C(=O)C2CCC2)C1 (stereo not shown) | 4.7% |
| Cc1ccn2c(=O)nc(SCc3cccc(C(F)(F)F)c3)nc2c1 | -51.5% |
